# Measurements taken from PubChem BioAssay AID626 (Vanderbilt High Throughput Screening Facility, 2007).
# Hit rate of the full screen: of about 64,000 compounds, about 1,900 (3%) were called active. The sample as a whole holds a higher share of actives than the screen did. A number with no mark means an inactive call.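 Rule for the calls: active = fluorescence rise, raw or as B-score row- and column-corrected plate score, outside the 99.7% band of its plate's samples, either direction; inactive = the rest.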
# System: Muscarinic acetylcholine receptor M1
# Experiment: direct activation of M1 receptor calcium signal – CHO-M1 cells, Fluo-4 calcium, agonist mode, primary screen (AID 626)
# Conditions: Fluo-4 calcium fluorescence, at 10 µM, stronger effect = higher value
row,SMILES,B-score
1,CCOC(=O)C1=C(C)NC(C)=C(C(=O)OCC)C1c1ccccn1,-0.0841
2,COc1ccc2c(c1)C=CC1(O2)N(CCO)c2ccccc2C1(C)C (centres undefined),0.737
3,Cn1c(=O)c(=O)n(C)c2cc(S(=O)(=O)NCCc3ccccc3)ccc21,0.704
4,Cc1ccccc1Nc1nnc(C)c(=O)[nH]1,-0.209
5,N#Cc1c(NC(=O)CCCN2C(=O)c3ccccc3C2=O)oc(-c2ccccc2)c1-c1ccccc1,-0.449
6,CCOC(=O)C1CCCN(C(=O)c2cncc(Br)c2)C1 (centres undefined),-0.115
7,COc1ccc(Nc2oc(-c3ccccc3Cl)nc2C#N)cc1,37.2 (active)
8,COc1ccccc1OCCC(=O)OCC(=O)NC(=O)NC(C)(C)C,-0.0604
9,O=C(CCSc1ccccc1)NCCSc1ccccn1,-0.157
10,CCc1ccc2oc(-c3ccc(N)cc3)nc2c1,0.427
11,Cn1c(C(=O)NCCCN2CCN(c3cccc(Cl)c3)CC2)cc2c(=O)n(C)c3ccccc3c21,-1.68
12,Cc1cc(C)n(C(=O)c2ccc(C)c(S(=O)(=O)N3CCOCC3)c2)n1,-0.672
13,C1=C(CCNc2ncnc3c2cnn3-c2ccccc2)CCCC1,0.14
14,O=C(CNS(=O)(=O)c1ccc(Br)s1)NCc1ccc2c(c1)OCO2,-0.057
15,CCOC(=O)CSc1nc2c(c(=O)n(C)c(=O)n2C)n1Cc1ccccc1F,-0.066
16,Cc1cc(NC(=O)COc2ccc(Cl)cc2Cl)n(CCC#N)n1,-2.93 (active)
17,CCn1c(Cc2ccccc2)nnc1SCC(=O)Nc1ccccc1,-0.0339
18,CN(C)/C=C/c1c(C#N)c(=O)ncn1Cc1ccccc1,1.01
19,CCCS(=O)(=O)N1CCC(C(=O)NCCc2ccc(OC)c(OC)c2)CC1,-0.16
20,c1ccc(Cc2nn3c(Cn4cnc5ccccc54)nnc3s2)cc1,0.391
21,CCCn1c(=O)c(-c2ccccc2)c(O)c2ccccc21,0.287
22,CN(C)CCCNc1c2c(c(C#N)c3nc4ccccc4n13)CCC2,0.715

row,SMILES,B-score
1,Cc1cccn2c(=O)c3cc(C(=O)NCc4ccccn4)n(C)c3nc12,-0.541
2,O=C(CN1C(=O)COc2ccccc21)Nc1ccc(F)cc1,0.887
3,CC(C)(C)NC(=O)c1cc(NC(=O)c2ccco2)cc(NC(=O)c2ccco2)c1,4.57
4,COc1ccc(CCn2c(-c3ccco3)nc3nc4ccccc4nc32)cc1OC,5.87 (active)
5,C/C(Cl)=C\Cn1c(Nc2cccc(C)c2)nc2c1c(=O)n(C)c(=O)n2C,0.177
6,Oc1c(C(c2ccco2)N2CCC3(CC2)OCCO3)sc2ncnn12 (centres undefined),-0.563
7,CCOc1ccc(C2C(C(=O)O)c3ccccc3C(=O)N2CCN2CCOCC2)cc1 (centres undefined),0.0396
8,CC1CCCCN1CC(=O)NCc1ccc2c(c1)OCO2 (centres undefined),-0.147
9,COC(=O)c1ccc(NC(=O)c2ccco2)cc1,-0.218
10,COc1ccc(S(=O)(=O)N2CCCCC2)cc1Br,-0.037
11,CN1CCN(c2ccc(NC(=O)COc3ccc(Cl)cc3Cl)cc2)CC1,-0.55
12,COc1ccccc1N1CCN(C(=O)c2c(-c3c(Cl)cccc3Cl)noc2C)CC1,4.97 (active)
13,CC(Nc1nc(N2CCCC2)nc2ccccc12)c1ccccc1 (centres undefined),0.0749
14,COCCNC(=O)C(c1ccc(C)o1)N(Cc1cccs1)C(=O)c1snc(C(N)=O)c1N (centres undefined),2.74 (active)
15,COc1ccc(S(=O)(=O)N2CCC(C(=O)N3CCc4ccccc4C3)CC2)cc1OC,0.201
16,Cc1ccc(S(=O)(=O)NCc2csc(C)n2)c(C)c1,-0.841
17,O=C(O)c1ccc(COc2c(F)c(F)cc(F)c2F)o1,0.494
18,CCOC(=O)c1sc(NC(=O)CSc2ncccn2)c(C#N)c1C,0.288
19,CCOc1nc(-c2ccc(OC)cc2)ccc1-c1noc(-c2cc(OC)c(OC)c(OC)c2)n1,9.6 (active)
20,O=C(c1ccccc1)c1cccn1CC(=O)N1CCN(c2ccc(F)cc2)CC1,-0.56
21,CCOC(=O)c1c(C)[nH]c(C(=O)NCc2ccccc2OC)c1C,0.0421
22,CCn1c(CNc2ccc(OC)cc2)nnc1SCC(=O)c1ccc(OC)cc1,0.245

row,SMILES,B-score
1,COc1ccc2oc(=O)c(C(=O)O)cc2c1,-0.167
2,CNC(=O)c1c(NC(=O)c2ccc(S(=O)(=O)N3CCOCC3)cc2)sc2c1CCC2,-0.0829
3,Cn1c(C(=O)NCCc2ccsc2)cc2c(=O)n(C)c3ccccc3c21,3.97 (active)
4,O=C(Nc1ccccc1N1CCN(c2ccccc2)CC1)c1cccc(F)c1,-0.048
5,O=C1c2ccccc2-c2ncnc3c(N4CCOCC4)cc(N4CCOCC4)c1c23,2.4 (active)
6,Cc1ccccc1NC(=O)CNc1ccccc1N1CCCCC1,1.11
7,CC(=O)Nc1ccc(S(=O)(=O)NCCc2ccccc2)cc1,-0.0675
8,CC(=O)N1CCN(C(=O)Nc2cccc(C(F)(F)F)c2)CC1,1.54
9,CC(C)C[C@H](NC(=O)Nc1cccc(C(F)(F)F)c1)C(=O)O,0.0481
10,COc1ccc(Cn2nnc3c(=O)[nH]c(C4CCN(C(=O)c5ccccc5Cl)CC4)nc32)cc1,-0.0421
11,COC(=O)c1cn(-c2ccccc2)nc1-c1cccnc1,-1.56
12,CS(=O)(=O)N(Cc1nc2sc3c(c2c(=O)[nH]1)CCCC3)C1CCCCC1,-0.0154
13,COc1ccc(-c2c3c(=O)n(C)c(=O)n(C)c3cn2-c2cccc(OC)c2)cc1,0.091
14,COC(=O)c1ccc(CSc2nc3ccccc3c(=O)n2-c2cccc(OC)c2)o1,3.63 (active)
15,CC1CCCC(C)N1CCCNC(=O)c1cc2c(=O)n(C)c3ccccc3c2n1C (centres undefined),0.176
16,COc1cc(-c2nc(-c3ccncc3)no2)cc(OC)c1OC,-0.116
17,CCOc1ccc(N2C(=O)CC(N(O)c3ccccc3)C2=O)cc1 (centres undefined),0.335
18,Cc1ccc(N2CCN(S(=O)(=O)c3ccc(F)cc3)CC2)c(C)c1,1.76
19,O=C(Nc1cccc(C(=O)N2CCCC2)c1)c1ccccc1,0.113
20,CC(C[N+](C)(C)C)OC(N)=O (centres undefined),67.7 (active)
21,CCOc1ccc(NC(=O)Nc2cc(C)on2)cc1,-2.11
22,O=C(Nc1nc(-c2ccc3c(c2)OCO3)cs1)c1ccncc1,5.34 (active)

row,SMILES,B-score
1,O=C1NC(Nc2nc3ccccc3s2)(C(F)(F)F)C(=O)N1C1CCCCC1 (centres undefined),-0.752
2,c1ccc(-c2oc3ncnc(N4CCOCC4)c3c2-c2ccccc2)cc1,-0.65
3,COc1ccccc1CNC(=O)CCCNS(=O)(=O)c1cccc2nsnc12,-0.144
4,COc1ccc2nc(N3CCCC(O)C3)c(C#N)cc2c1 (centres undefined),15 (active)
5,CCc1nc(N2CCN(c3nc(C)cc(C)n3)CC2)c2oc3ccccc3c2n1,0.00663
6,CN1C(C)(C)CC(NC(=O)CCC(=O)NC2CC(C)(C)N(C)C(C)(C)C2)CC1(C)C,-0.271
7,Clc1ccc(CSc2nnc([C@@H]3CCCN3)o2)cc1,-0.196
8,COc1ccc(OC)c(S(=O)(=O)Nc2ccccc2F)c1,-0.55
9,CCCC(=O)Nc1ccccc1N1CCN(C(=O)c2ccccc2)CC1,0.545
10,O=C(COc1ccccc1)NCc1ccc2c(c1)OCO2,0.038
11,COC(=O)c1ccccc1NC(=O)c1cncc(Br)c1,0.529
12,CC(C)OCCCNc1ncnc2c1[nH]c1ccc(F)cc12,16.6 (active)
13,Cc1noc(C)c1CSc1nc2cc(S(=O)(=O)N3CCOCC3)ccc2o1,-0.0272
14,Fc1ccc2[nH]c3c(N4CCN(Cc5ccc6c(c5)OCO6)CC4)ncnc3c2c1,6.32
15,CC(C)C(NC(=O)OCc1ccccc1)C(=O)OCC(=O)N1C(C)CCCC1C (centres undefined),-0.582
16,CCOc1ccc(NC(=O)CC2NCCNC2=O)cc1 (centres undefined),0.571
17,O=C1CCCN1CCCNc1ncnc2c1[nH]c1ccccc12,-0.55
18,COC(=O)c1ccc(N(CC(=O)NC2CCCC2)C(=O)CNC(=O)c2ccco2)cc1,-0.016
19,Cc1ccc2oc(=O)c3cnn(CC(=O)N4CCN(c5ccccn5)CC4)c3c2c1,7.39 (active)
20,Cc1ccc2oc(=O)c3cnn(CC(=O)N4CCCCCC4)c3c2c1,0.0625
21,CC(=O)Nc1ccc(NC(=O)CN2CCCC(C)C2)c(Cl)c1 (centres undefined),6.88 (active)
22,O=C(Cn1cc(C(=O)c2cccs2)c2ccccc21)NCc1cccs1,5.61 (active)

row,SMILES,B-score
1,Cc1ccc2cc(C#N)c(SCC(=O)NCC3CCCO3)nc2c1C (centres undefined),0.58
2,CSc1ccc(Cl)c(C(=O)OCC(=O)N2CC(C)OC(C)C2)c1 (centres undefined),-0.691
3,Cc1ccc(SCCN2C(=O)NC(C)(C)C2=O)cc1,0.397
4,OCCCN1c2ccccc2Nc2nnc(-c3ccccc3)cc21,2.37
5,O=C(Nc1nnc(CCc2ccccc2)s1)C1CCCO1 (centres undefined),-0.799
6,O=C(c1cccs1)N1CCN(Cc2ccc3c(c2)OCO3)CC1,0.609
7,COc1ccc(N2CCN(CCNC(=O)CCN3C(=O)COc4ccccc43)CC2)cc1,0.72
8,CN1CCN(CC(=O)Nc2sc3c(c2C#N)CCC(C(C)(C)C)C3)CC1 (centres undefined),-0.211
9,CCCOc1ccccc1C1CC(=O)Nc2cc3c(cc21)OCO3 (centres undefined),4.33 (active)
10,CCc1nc(Nc2ccc3nccnc3c2)c2oc3ccccc3c2n1,3.77 (active)
11,COc1ccc(CC(=O)Nc2nc3n(n2)C(c2ccccc2)CC(=O)N3)cc1OC (centres undefined),1.86
12,CCOP1(=O)C=C(C(C)(C)C)OC1c1ccc(F)cc1 (centres undefined),-0.203
13,O=C(NCCN1CCOCC1)c1c(F)c(F)c(F)c(F)c1F,0.102
14,O=C(Nc1ccc(F)cc1)c1cccnc1N1CCOCC1,0.0065
15,CCOC(=O)CSc1nc2c(sc(=S)n2CCc2ccccc2)c(=O)n1Cc1ccco1,7.17 (active)
16,CCOC(=O)c1c(NC(=O)CSc2nnc(CN3CCOCC3)n2C)sc2c1CCCC2,0.743
17,CCCC(=O)Nc1cccc(-c2cn3ccsc3n2)c1,-2.92 (active)
18,COc1ccc(OC)c(S(=O)(=O)N(C)CC(=O)N2CCN(c3ccccc3)CC2)c1,0.148
19,COCCOC(=O)C1=C(C)NC(=O)CC1c1cc2c(cc1Br)OCO2 (centres undefined),0.114
20,Cc1cccc(CC(=O)Nc2c3c(nn2-c2cccc(Cl)c2)CS(=O)C3)c1 (centres undefined),-1.33
21,O=C(CSc1nnc(-c2ccco2)n1Cc1ccccc1)NC(=O)NCc1ccco1,2.23 (active)
